Experiment [1] can be described thus: qHTS assay to identify small molecule antagonists of the constitutive androstane receptor (CAR) signaling pathway - cell viability counter screen (AID 1224837). Note: nearly all actives have a fitted effect of over 45% in size. In outline: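 Using CellTiter-Fluor, viability is scored in HepG2 cells stably carrying hCAR and a 2.2kb CYP2B6 reporter after 23 hr compound exposure across 15 concentrations, with CITCO present at 50 nM.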

For experiment [2], the target named is Nuclear receptor subfamily 1 group I member 3 (Homo sapiens) (UniProt Q14994). Nature of the experiment: qHTS assay to identify small molecule antagonists of the constitutive androstane receptor (CAR) signaling pathway (AID 1224838).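 Note: HepG2 cells stably expressing hCAR with CYP2B6 luciferase reporter stimulated by CITCO; nearly all actives have a fitted effect of over 40% in size.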 An outline of the steps: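 Reporter luminescence was quantified after 24 h exposure of hCAR/CYP2B6-2.2kb double-stable HepG2 cells to compounds at 15 concentrations in the presence of 50 nM CITCO final.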
Chain of Nuclear receptor subfamily 1 group I member 3 (Homo sapiens) (Q14994 whole entry, looked up): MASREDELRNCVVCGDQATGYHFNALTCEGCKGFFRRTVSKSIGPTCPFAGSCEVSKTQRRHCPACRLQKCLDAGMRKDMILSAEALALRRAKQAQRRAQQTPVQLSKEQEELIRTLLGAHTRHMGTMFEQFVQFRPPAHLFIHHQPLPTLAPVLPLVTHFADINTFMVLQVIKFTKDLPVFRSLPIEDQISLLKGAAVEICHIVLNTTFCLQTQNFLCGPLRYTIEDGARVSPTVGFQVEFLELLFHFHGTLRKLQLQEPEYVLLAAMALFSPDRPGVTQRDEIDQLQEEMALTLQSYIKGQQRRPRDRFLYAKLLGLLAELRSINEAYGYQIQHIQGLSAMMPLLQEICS

Experiment [3] shares this target. In words: qHTS assay to identify small molecule agonists of the constitutive androstane receptor (CAR) signaling pathway (AID 1224839). Note: nearly all actives have a fitted effect of over 15% in size. Note: potency is the fitted concentration of half-maximal effect. In outline:
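Cells were plated and incubated 4 hrs, then dosed with compounds at 15 concentrations. PK11195 was added to 0.75 uM final. After 24 hrs at 37 C, luciferase luminescence was measured.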

A short description of experiment [4]: qHTS assay to identify small molecule antagonists of the estrogen related receptor signaling pathway with the pleiotropic PPARgamma coactivator (PGC) from Tox21 10K library - cell viability counter screen (AID 1224840; active = well fitted cell-killing curve with a large enough effect in the repeat runs, not every such curve was filed as active; note: nearly all actives have a fitted effect of over 40% in size). In outline: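 Here the PGC/ERR cells serve as a cytotoxicity control: they are exposed to compounds for 17.5 hours at 37 C, and live-cell signal is quantified using CellTiter-Fluor fluorescence.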

A short description of experiment [5]: qHTS assay to identify small molecule antagonists of the estrogen related receptor signaling pathway with the pleiotropic PPARgamma coactivator (PGC) from Tox21 10K library (AID 1224841; call rule not given here; note: actives are mostly falling curves and most rising ones were filed inactive; nearly all actives have a fitted effect of over 50% in size). In outline:
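Each well held 2,000 PGC/ERR cells, pre-incubated six hours (37 C, 5% CO2). Test substances in DMSO were added by pin tool and left for 18 h at 37 C before luciferase detection by One-Glo.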

A short description of experiment [6]: qHTS assay to identify small molecule agonists of the estrogen related receptor signaling pathway with the pleiotropic PPARgamma coactivator (PGC) from Tox21 10K library (AID 1224842). Note: nearly all actives have a fitted effect of over 15% in size. An outline of the steps:
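PGC/ERR reporter cell line, 2,000 cells per well, incubated 6 h at 37 C before 23 nL compound in DMSO was added. After 18 h at 37 C, One-Glo luminescence read following 30 min at room temperature.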

Experiment [7] has as its target Thyrotropin receptor (Homo sapiens) (UniProt P16473). In words: qHTS assay to identify small molecule agonists of the thyroid stimulating hormone receptor (TSHR) signaling pathway (AID 1224843; calls by dose curve; note: nearly all actives have a fitted effect of over 45% in size). In outline: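 TSHR-HEK293 cells in agonist mode, 30 min room-temperature step, then cAMP measured by competitive HTRF (cAMP-d2 with anti-cAMP cryptate) after 1 h at room temperature. Tested at 15 concentrations in triplicate.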

A short description of experiment [8]: qHTS assay to identify small molecule agonists of the hypoxia (HIF-1) signaling pathway - cell viability counter screen (AID 1224844; calls by dose curve; note: nearly all actives have a fitted effect of over 50% in size). In outline:
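Multiplexed with the HRE beta-lactamase assay, this viability read used CellTiter-Glo luminescence (30 min, RT) on HRE-bla ME-180 cells treated 17 hrs with compounds in 0.5% dialyzed FBS medium.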

Experiment [9] can be described thus: qHTS assay to identify small molecule agonists of H2AX (AID 1224845; active = well fitted activation curve with a large enough effect in the signal ratio in the repeat runs, not every such curve was filed as active; the % refers to the signal ratio). In outline: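 Wild-type CHO-K1 cells, plated overnight, exposed 3hr at 37C to 15 concentrations (0.76% DMSO final). Lysed, then HTRF anti-pH2AX (S139) cryptate and anti-H2AX-d2 antibodies, 24 hr room temperature; 665/620 nm emission read.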
Experiment [10] in a line: qHTS assay to identify small molecule agonists of the hypoxia (HIF-1) signaling pathway (AID 1224846; active = well fitted activation curve with a large enough effect in the signal ratio in the repeat runs, not every such curve was filed as active; the % refers to the signal ratio). In outline:
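Hypoxia-pathway activation was scored as increased beta-lactamase from an HRE-controlled reporter in ME-180 cells; plated at 2,000 cells per well with 0.5% dialyzed FBS, they were exposed 17 hrs to compounds and then given CCF4-AM.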

The nature of experiment [11]: qHTS assay to identify small molecule agonists of H2AX - cell viability counter screen (AID 1224847; calls by dose curve; note: top concentration of the series differs between compounds; nearly all actives have a fitted effect of over 30% in size). An outline of the steps: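 Cytotoxicity counter screen in wild-type CHO-K1 cells: a 3 hr compound treatment at 37C across 15 concentrations, followed by CellTiter-Glo luminescence to gauge viable cells.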
Experiment [12] in a line: qHTS assay to identify small molecule antagonists of the estrogen related receptor (ERR) signaling pathway from Tox21 library (AID 1224848). Note: nearly all actives have a fitted effect of over 50% in size. An outline of the steps:
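ERR reporter cell line (from NTP) seeded 2,000 cells/well, rested 6 h at 37 C/5% CO2, then pin-dosed with compounds in DMSO. After 18 h at 37 C, ONE-Glo added; luminescence read after 30 min at room temperature.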

Experiment [13] in a line: qHTS RealTime-Glo MT Cell Viability Assay in HepG2 cells - 24 hour (AID 1224867). Note: nearly all actives have a fitted effect of over 50% in size. An outline of the steps: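 HepG2 cells (600/well) were dispensed with RealTime-Glo reagents, incubated 5 h at 37 °C, then treated with compounds in DMSO for up to 40 h. Nonlytic NanoLuc luminescence reflecting viable cells was read at each stated time point.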
Experiment [14] can be described thus: qHTS RealTime-Glo MT Cell Viability Assay in HEK293 cells - 32 hour (AID 1224868). In outline: (§1)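 HEK293 cells seeded with NanoLuc/prosubstrate reagent, rested 5 h at 37 C, then dosed and kept at 37 C up to 40 h. Nonlytic real-time luminescence from viable cells read at 0, 8, 16, 24, 32 and 40 h.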
A short description of experiment [15]: A CellTox Green Cytotoxicity Assay to monitor cytotoxicity in HEK293 cells - 0 hour (AID 1224869). Note: nearly all actives have a fitted effect of over 50% in size. In outline: (§2)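 Seeding of HEK293 cells together with cytotoxicity dye preceded a 5 h incubation at 37 C/5% CO2. Test compounds in DMSO were then added and fluorescence monitored across 40 h.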
A short description of experiment [16]: qHTS RealTime-Glo MT Cell Viability Assay in HepG2 cells - 40 hour (AID 1224870). Note: nearly all actives have a fitted effect of over 50% in size. An outline of the steps:
(§3)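 HepG2 cells (600/well) mixed with RealTime-Glo MT reagent, settled 5 h at 37 C/5% CO2 before compound addition. Nonlytic NanoLuc luminescence from viable-cell prosubstrate reduction read repeatedly during 40 h treatment at 37 C.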

Experiment [17] is described as follows: A CellTox Green Cytotoxicity Assay to monitor cytotoxicity in HEK293 cells - 40 hour (AID 1224871). Note: nearly all actives have a fitted effect of over 45% in size. An outline of the steps:
as §2

The nature of experiment [18]: qHTS RealTime-Glo MT Cell Viability Assay in HEK293 cells - 16 hour (AID 1224872). An outline of the steps: as §1
The nature of experiment [19]: qHTS RealTime-Glo MT Cell Viability Assay in HepG2 cells - 8 hour (AID 1224873). Note: nearly all actives have a fitted effect of over 55% in size. An outline of the steps:
as §3

Experiment [20] can be described thus: qHTS assay to identify small molecule agonists of the estrogen related receptor (ERR) signaling pathway from Tox21 library (AID 1224849; calls by dose curve; note: nearly all actives have a fitted effect of over 15% in size). To be noted: ERR reporter cell line, ONE-Glo luciferase, 18 h; at 92.4 µM (top of the series). An outline of the steps: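 Six hours post-seeding at 37 C/5% CO2, ERR cells receive DMSO-solubilised compounds; after 18 h at 37 C, ONE-Glo reagent is applied and luminescence recorded.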

SMILES strings stand for the structures. “And” between values parts separate entries of the source, which are not always exact repeats. Identical values can stand only once. Values without a mark were called inactive. Inconclusive results are not listed. The source made the active and inactive calls. Unless noted, calls come from the whole dose curve; as a rule, active = well fitted curve in the direction sought with a large enough effect in the repeat runs; inconclusive = weak or mixed curves; inactive = no such curve, though single readings can be large; an effect the other way counts as inactive or inconclusive.
% is set by controls: 0 for no effect and ±100 for the full control effect.

Chain of Thyrotropin receptor (Homo sapiens) (P16473 whole entry, looked up): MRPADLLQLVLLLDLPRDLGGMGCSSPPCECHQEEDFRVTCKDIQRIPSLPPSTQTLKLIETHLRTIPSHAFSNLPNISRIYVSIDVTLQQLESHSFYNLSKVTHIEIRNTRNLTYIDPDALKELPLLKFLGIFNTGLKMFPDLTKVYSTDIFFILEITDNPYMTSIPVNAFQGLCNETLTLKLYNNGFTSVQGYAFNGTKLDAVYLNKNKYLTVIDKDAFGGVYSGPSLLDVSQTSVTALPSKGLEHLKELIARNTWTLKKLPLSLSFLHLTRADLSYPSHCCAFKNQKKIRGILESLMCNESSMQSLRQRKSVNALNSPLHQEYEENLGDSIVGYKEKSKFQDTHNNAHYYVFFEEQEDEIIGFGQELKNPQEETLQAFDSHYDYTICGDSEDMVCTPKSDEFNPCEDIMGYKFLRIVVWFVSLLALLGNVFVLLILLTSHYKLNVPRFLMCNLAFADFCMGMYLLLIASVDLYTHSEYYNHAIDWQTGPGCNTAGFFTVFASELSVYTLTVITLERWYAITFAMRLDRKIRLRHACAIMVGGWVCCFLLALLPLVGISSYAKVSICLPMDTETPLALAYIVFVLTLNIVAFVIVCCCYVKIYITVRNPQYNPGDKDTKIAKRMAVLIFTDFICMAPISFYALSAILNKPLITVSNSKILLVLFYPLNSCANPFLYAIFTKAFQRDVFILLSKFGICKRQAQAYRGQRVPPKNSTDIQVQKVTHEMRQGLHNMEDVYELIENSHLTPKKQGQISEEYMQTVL

As to `O=c1[nH]c(=O)[nH]c(=O)[nH]1`, the Potency result in [1], in experiment [2], in experiment [3], in experiment [4], in [5] and in [7] was “inactive” each time. In addition, the Potency entry in experiment [8], in [9], in experiment [11], in experiment [12], in experiment [14] and in [15] was “inactive” in each case. Also, in experiment [17], the Potency entry was “inactive”. In addition, the compound was classed as inactive in experiment [6], in [10], in experiment [13], in experiment [16] and in experiment [18].
On to `COC(=O)c1ccccc1N`, for which the Potency result in [1], in experiment [2], in experiment [3], in experiment [4], in [5] and in [7] was “inactive” each time. The Potency entry in [8], in [9], in [12], in [14], in experiment [15] and in experiment [17] was “inactive” in each case. Moreover, the call in [6], in experiment [10], in [13] and in experiment [18] was inactive.
In the case of `CCOC(=O)c1ccccc1C(=O)OCC`, the Potency result in experiment [1], in experiment [2], in experiment [3], in [4], in experiment [5] and in experiment [8] was “inactive” each time. The Potency result in experiment [12], in experiment [14], in experiment [15] and in experiment [17] was “inactive” each time. Moreover, the call in experiment [6], in experiment [10], in experiment [13] and in experiment [18] was inactive.
In the case of `CCCCOC(=O)c1ccccc1C(=O)OCCCC`, the Potency result in [1], in experiment [2], in experiment [3], in [4], in experiment [5] and in [8] was “inactive” in each case. Also, the Potency result in experiment [12], in [14], in [15] and in experiment [17] was “inactive” in each case. For the same compound, the call in experiment [6], in [10], in experiment [13], in [16], in experiment [18] and in experiment [19] was inactive.
With `CN=C=S`, the Potency result in [1], in experiment [2], in experiment [3], in experiment [4], in experiment [5] and in [7] was “inactive” in each case. Further, the Potency entry in experiment [8], in [9], in experiment [11], in experiment [12], in experiment [14] and in experiment [15] was “inactive” each time. The Potency entry in experiment [17] was “inactive”. In addition, the compound was classed as inactive in [6], in experiment [10], in experiment [13], in experiment [16], in [18] and in experiment [19].
For the compound `CC(C)(C)OOC(C)(C)C`, the Potency result in experiment [1], in [2], in experiment [3], in [4], in [5] and in experiment [7] was “inactive” each time. For the same compound, the Potency result in experiment [8], in [11], in [12], in experiment [14], in experiment [15] and in [17] was “inactive” each time. In addition, the outcome in experiment [6], in experiment [10], in experiment [13], in experiment [16], in experiment [18] and in experiment [19] was inactive.
Take `Cc1ccc(N)cc1N`: the Potency result in [1], in [2], in experiment [4], in experiment [5], in [8] and in experiment [11] was “inactive” each time. For the same compound, the Potency result in [12], in [15] and in experiment [17] was “inactive” each time. Moreover, the Potency in experiment [3] was 53 µM (active). In addition, the call in experiment [6], in [10], in [13], in [16] and in experiment [18] was inactive.
Turning to `Nc1ccc(Oc2ccc(N)cc2)cc1`, the Potency entry in [1], in experiment [2], in experiment [3], in experiment [4], in [5] and in experiment [7] was “inactive” in each case. Further, the Potency entry in experiment [8], in experiment [9], in experiment [12], in [14], in [15] and in experiment [17] was “inactive” throughout. The compound was called inactive in experiment [6], in experiment [10], in [13], in experiment [16], in experiment [18] and in experiment [19]. Further, the activity change, positive = activation in [20] was -8.13% and -18.8%.

These data come from PubChem BioAssay (Tox21).
